# Laboratory results reported in PubChem BioAssay (Tox21).
# Several values for one entry are separate records, joined by “and”; a condition that tells them apart may be missing. Equal entries are not always repeated. Records with an inconclusive call do not appear. Entries that show only a call come without a potency. Activity calls are given as the source filed them. Calls come from the whole dose curve; as a rule, active = well fitted cell-killing curve with a large enough effect in the repeat runs; inconclusive = weak or mixed curves, or effect the other way; inactive = flat fitted curve, though single readings scatter.
# Experiment: cAMP Responsive Elements (CRE) small molecule antagonists, cell-based qHTS assay: qHTS cell viability counter screen (AID 2060913); note: nearly all actives have a fitted effect of over 40% in size
# Settings: CRE-bla HEK293T viability, CellTiter-Glo luminescence, 5 h; series mostly up to 92.4 µM
# Summary of the method: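 HEK293T CRE-bla, 2,000 cells/well, 18 h preincubation; cpd in DMSO + NKH477 0.25 uM final, 3 h 37 C/5% CO2; LiveBLAzer 2 h RT, then CellTiter-Glo 30 min RT, luminescence.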
# Potency is the fitted concentration of half-maximal effect.
row,SMILES,Potency
1,CC(=O)CCc1ccccc1,inactive
2,C#CC(C)(O)CC(C)C (stereo not given),inactive
3,C=CC(=O)NCOCCCC,inactive
4,Nc1nc(N)c2nc(-c3ccccc3)c(N)nc2n1,inactive
5,N[C@H](C(=O)O)[C@@H](O)c1ccc(O)c(O)c1,inactive
6,CCCC[N+](C)(CCCC)CCCC,inactive
7,O=C(Oc1cccc2cccnc12)c1ccccc1,inactive
8,CCCCCCCCCCOCC(O)CN (stereo not given),inactive
9,O=C(O)Cn1cnnn1,inactive
10,Cc1ccc(O)cc1,inactive
11,Cc1ccc(/C(=C\CN2CCCC2)c2ccccn2)cc1,inactive
12,Nc1cc(N)cc(C(=O)O)c1,inactive
13,CC(C)(C)CC(C)(C)c1ccc(OCCOCC[N+](C)(C)Cc2ccccc2)cc1,27.3 µM (active) and 29.8 µM (active)
14,CN1CCN(CCCN2c3ccccc3Sc3ccc(S(=O)(=O)N(C)C)cc32)CC1,inactive
15,O=C(O)c1cc(N=Nc2ccc(S(=O)(=O)Nc3ccccn3)cc2)ccc1O,inactive
16,NCCc1ccn[nH]1,inactive
17,CCCCOCC,inactive
18,O=C(O)[C@@H]1[C@H]2C[C@H]3c4[nH]c5ccccc5c4CCN3C[C@@H]2CC[C@@H]1O,inactive
19,CCO/C([O-])=N/c1c[n+](N2CCOCC2)no1,inactive
20,C=CC[N+]1([C@H]2C[C@H]3[C@@H]4CC[C@H]5C[C@H](OC(C)=O)[C@@H](N6CCCCC6)C[C@]5(C)[C@H]4CC[C@]3(C)[C@H]2OC(=O)CC)CCCCC1,inactive

row,SMILES,Potency
1,CCc1c2c(nc3ccc(OC(=O)N4CCC(N5CCCCC5)CC4)cc13)-c1cc3c(c(=O)n1C2)COC(=O)[C@]3(O)CC,inactive
2,CC/C=C\CCOC(=O)c1ccccc1O,inactive
3,CCOC(=O)c1c(C)n(C)c2ccc(O)cc12,inactive
4,CC1CCc2nccnc21 (stereo not given),inactive
5,CCCCOCCCC,inactive
6,COCCCOc1cc(C[C@@H](C[C@H](N)[C@@H](O)C[C@H](C(=O)NCC(C)(C)C(N)=O)C(C)C)C(C)C)ccc1OC,inactive
7,CCCOCC(C)OCC(C)O (stereo not given),inactive
8,CC(=O)OCC(=O)[C@@]1(O)CC[C@H]2[C@@H]3CCC4=CC(=O)CC[C@]4(C)[C@H]3C(=O)C[C@@]21C,inactive
9,CCOCCC(=O)OCC,inactive
10,CC1(C)CC(N=C=O)CC(C)(CN=C=O)C1 (stereo not given),inactive
11,CN(C)CCn1nnnc1SCC1=C(C(=O)O)N2C(=O)[C@@H](NC(=O)Cc3csc(N)n3)[C@H]2SC1,inactive
12,COc1nccnc1CC(C)C,inactive
13,Cc1cc(=O)[nH]c(C(C)C)n1,inactive
14,CCCCC1CCC(=O)O1 (stereo not given),inactive
15,NC(=O)/N=N/C(N)=O,inactive
16,C=CCCCCCCCCC=O,inactive
17,C=CC(C)(C)O,inactive
18,COCCc1ccc(OCC(O)CNC(C)C)cc1 (stereo not given),inactive
19,Cc1nc2ccccc2n1Cc1ccc(Cl)cc1,inactive
20,CCCC=O,inactive
